From PubChem BioAssay
RORgamma inh – blocks mouse ROR gamma transcriptional activity; Potency, µM (series often up to 53.6 µM), most hits filed as inhibitors; P51450; 310,000 compounds, 5.4% hits; AID 2551; Drosophila S2 Gal4-RORgamma UAS-luciferase reporter, 20 h; further: nearly all actives have a fitted effect of over 60% in size
Target sequence (P51450 whole entry, looked up, the tested form may be a part): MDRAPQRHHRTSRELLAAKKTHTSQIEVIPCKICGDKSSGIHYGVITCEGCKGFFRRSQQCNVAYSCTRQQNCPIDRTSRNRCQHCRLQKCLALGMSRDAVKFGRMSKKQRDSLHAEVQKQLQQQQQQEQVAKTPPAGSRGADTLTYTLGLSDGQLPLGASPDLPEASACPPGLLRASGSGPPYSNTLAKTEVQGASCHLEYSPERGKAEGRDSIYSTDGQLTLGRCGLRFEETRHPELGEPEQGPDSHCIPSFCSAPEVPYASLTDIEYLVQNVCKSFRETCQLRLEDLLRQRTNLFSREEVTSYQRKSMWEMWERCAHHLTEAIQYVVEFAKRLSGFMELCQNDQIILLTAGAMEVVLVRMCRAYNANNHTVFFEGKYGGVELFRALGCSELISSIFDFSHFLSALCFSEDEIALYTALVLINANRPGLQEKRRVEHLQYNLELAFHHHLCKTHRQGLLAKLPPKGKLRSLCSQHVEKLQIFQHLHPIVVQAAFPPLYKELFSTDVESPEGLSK
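ROR gamma transcriptional activity was tracked as Gal4-UAS luciferase output in stably transfected Drosophila Schneider cells, with compound added 1 hr before 700 uM copper sulfate induction and a 20 hr ambient-temperature incubation.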
VP16 counter – Gal4-VP16 reporter inhibition counter-screen; Drosophila S2 Gal4-VP16 UAS-luciferase, luminescence, 20 h; AID 2546; Potency, µM (series often up to 53.6 µM), actives largely listed as inhibitors; 310,000 compounds, 3.5% hits;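 further: Gal4-VP16 expression switched on by copper sulfate through the metallothionein promoter; nearly all actives have a fitted effect of over 50% in size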
DT40 TDP1 no CPT – qHTS for Inhibitors of human tyrosyl-DNA phosphodiesterase 1 (TDP1): qHTS in cells in absence of CPT; DT40 Tdp1-/- hTDP1 cells, no CPT, ATP luminescence, 48 h; 420,000 compounds, 15% hits; Potency, µM (titrated, usually from 46.2 µM), actives largely listed as inhibitors; further: nearly all actives have a fitted effect of over 55% in size
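Chicken DT40 Tdp1-/- cells complemented with human TDP1, screened without camptothecin (DMSO vehicle only), 400 cells/well. Compounds pin-transferred, cells incubated at 37 °C for at least 48 hr. Growth read as ATP-dependent luminescence (CellTiter-Glo, 30 min at RT).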
TDP1 cell CPT – DT40-hTDP1 cell growth loss with CPT | chicken DT40 Tdp1-/-;hTDP1 cells + 20 nM CPT, ATP luminescence, 48 h | Potency, µM (titrated, usually from 46.2 µM), hits mostly inhibitors | 420,000 compounds, 12% hits; further: nearly all actives have a fitted effect of over 55% in size
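Cell growth measured by CellTiter-Glo luminescence after a minimum 48 h, 37 C compound exposure with 20 nM CPT in Tdp1-knockout DT40 cells stably expressing hTDP1, seeded 400/well; qHTS titration format.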
IL-1B inflam inh – inflammasome signaling inhibition, IL-1 beta readout | THP-1 LPS/ATP IL-1B secretion, AlphaLISA, 16 h; stronger effect = lower value | 360,000 compounds, 4.7% hits | activity change, % at 57.5 µM; in the data active means activity change below about -50%; inconclusive means mostly about -30% to -49%
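Secreted IL-1B measured by AlphaLISA bead assay after 16 h compound exposure of THP-1 cells; compounds (final up to 57.5 uM) added 1 h before LPS (250 ng/mL) and ATP (1.25 mM) stimulation; lower signal means less secretion.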
LDHA block – LDHA (human) enzyme inhibition; P00338; purified LDHA, NADH/diaphorase-resazurin fluorescence; stronger effect = lower value; activity change, % (values are at about 110 or 230 µM); 480,000 compounds, 0.15% hits; in the data active means activity change below about -30%; inconclusive means mostly about -25% to -30%
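Human LDH5 at 2 nM final in Tris HCl pH 7.4 with 0.06 mM NADH and 0.2 mM pyruvate, reacted 5 minutes at room temperature. Remaining NADH coupled via diaphorase/resazurin; resorufin fluorescence read at 0 and 20 minutes, normalized to enzyme-free and DMSO wells.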
Of the large screens only hits and unclear results are named; the others gave an inactive call; ! = not active in a repeat. The list is not random: actives were taken first. Their share in the collection is about 18%. Unless noted, the call rests on the fitted dose curve; in most records, active means well fitted curve in the direction sought with a large enough effect; inconclusive means small, poorly fitted or top-dose-only effect, or another doubt; inactive means no such curve, though single readings can be large; an effect the other way counts as inactive or inconclusive.

CCCn1c(C)nc2c(N(CCN(CC)CC)CCN(CC)CC)nc(C)nc21	none (no result: DT40 TDP1 no CPT, TDP1 cell CPT, IL-1B inflam inh, LDHA block)
COc1ccc(C2CC(=O)C3=C(C2)Nc2ccccc2NC3c2coc3ccccc3c2=O)cc1OC (stereo not drawn)	DT40 TDP1 no CPT 26µM, TDP1 cell CPT 16µM, IL-1B inflam inh inconclusive
Fc1cccc(Cl)c1C1SCc2nc3ccccc3n21 (stereo not drawn)	DT40 TDP1 no CPT 15µM, TDP1 cell CPT 16µM (no result: RORgamma inh, VP16 counter)
O=C(Nc1ccc(Cl)cc1C(F)(F)F)c1cccc(F)c1	none (no result: RORgamma inh, VP16 counter, DT40 TDP1 no CPT, TDP1 cell CPT, IL-1B inflam inh)
COC(=O)COc1ccc(S(=O)(=O)N2CCCCCC2)cc1	none
CCN(CC(=O)Nc1ccc2c(c1)CCC2)Cc1nc2ccccc2c(=O)[nH]1	RORgamma inh 5µM, DT40 TDP1 no CPT 8.2µM, TDP1 cell CPT 3.7µM
O=C(COc1ccccc1C(=O)Nc1ccccc1)Nc1ccc(Br)cc1	DT40 TDP1 no CPT inconclusive, TDP1 cell CPT inconclusive (no result: RORgamma inh, VP16 counter, IL-1B inflam inh)
CC(=O)Nc1ccc(C(=O)NC2CCC3CCCCC3C2)s1 (stereo not drawn)	none (no result: RORgamma inh, VP16 counter, DT40 TDP1 no CPT, TDP1 cell CPT, IL-1B inflam inh)
CCc1ccc(S(=O)(=O)N(C)C(C)c2nc3ccccc3s2)cc1 (stereo not drawn)	none (no result: RORgamma inh, VP16 counter, DT40 TDP1 no CPT, TDP1 cell CPT, IL-1B inflam inh)
Cc1ccnc(NC(=O)CCCOc2cc(=O)n(C)c3ccccc23)c1	RORgamma inh inconclusive, DT40 TDP1 no CPT inconclusive, TDP1 cell CPT inconclusive, IL-1B inflam inh -76!
CCS(=O)(=O)N1CCC(C(=O)N2CCN(c3cc(Cl)ccc3C)CC2)CC1	none (no result: RORgamma inh, VP16 counter, DT40 TDP1 no CPT, TDP1 cell CPT, IL-1B inflam inh)
CCOc1ccc(CN(C)Cc2cc(C(C)(C)C)c(O)c(C(C)(C)C)c2)cc1OC	none (no result: RORgamma inh, VP16 counter, DT40 TDP1 no CPT, TDP1 cell CPT, IL-1B inflam inh)
COc1ccc2cc(CN(CC3CCCO3)C(=S)Nc3ccccc3)c(=O)[nH]c2c1 (stereo not drawn)	DT40 TDP1 no CPT 6.5µM, TDP1 cell CPT 5.2µM, IL-1B inflam inh inconclusive
Cn1c(=O)n(Cc2cccc(Br)c2)c(=O)c2c1ncn2Cc1ccccc1	none (no result: RORgamma inh, VP16 counter, DT40 TDP1 no CPT, TDP1 cell CPT, IL-1B inflam inh)
COc1ccc(C(=O)CC2(O)C(=O)N(Cc3ccccc3Cl)c3ccccc32)cc1 (stereo not drawn)	none (no result: RORgamma inh, VP16 counter, DT40 TDP1 no CPT, TDP1 cell CPT, IL-1B inflam inh)
O=C(NCCc1cn2ccccc2n1)c1cc(COc2ccc3ncccc3c2)on1	VP16 counter inconclusive, DT40 TDP1 no CPT 5.8µM, TDP1 cell CPT 4.11µM
CC(=O)/C=C(/NCc1ccccc1)C(F)(F)F	none (no result: RORgamma inh, VP16 counter, DT40 TDP1 no CPT, TDP1 cell CPT, IL-1B inflam inh)
O=C(CCCc1c[nH]c2ccccc12)N1CCN(CC(=O)N2CCCCCC2)CC1	none (no result: RORgamma inh, VP16 counter, DT40 TDP1 no CPT, TDP1 cell CPT, IL-1B inflam inh)
COCCNC(=O)C1CCCN(C(=O)c2ccc(OC)c(F)c2)CC1 (stereo not drawn)	none (no result: RORgamma inh, VP16 counter)
O=C1OCC2=C1C(c1ccc3c(c1)OCO3)CC(=O)N2c1ccc(C(F)(F)F)cc1 (stereo not drawn)	none (no result: RORgamma inh, VP16 counter, DT40 TDP1 no CPT, TDP1 cell CPT, IL-1B inflam inh)
O=c1[nH]c(CCl)nc2cc(-c3ccc(F)cc3)sc12	RORgamma inh 13µM, VP16 counter inconclusive, DT40 TDP1 no CPT 4.1µM, TDP1 cell CPT 5.2µM, IL-1B inflam inh -102
CCCCCCCCCCCCS(=O)C1CCCCC1OC(C)=O (stereo not drawn)	none (no result: RORgamma inh, VP16 counter, DT40 TDP1 no CPT, TDP1 cell CPT, IL-1B inflam inh)
COc1ccc(-c2cc(C(=O)NCCc3ccccc3)c3c(-c4ccc(Cl)cc4)[nH]nc3n2)cc1	DT40 TDP1 no CPT 10.3µM, TDP1 cell CPT 11.6µM (no result: RORgamma inh, VP16 counter, IL-1B inflam inh)
Cc1ccccc1NS(=O)(=O)c1cc(C(=O)NCCC2=CCCCC2)ccc1C	DT40 TDP1 no CPT inconclusive, TDP1 cell CPT inconclusive
O=c1cc(Nc2ccc3c(c2)OCO3)[nH]c(=O)n1-c1ccc(Br)cc1	DT40 TDP1 no CPT 23µM, TDP1 cell CPT inconclusive
CCOc1ccc(C(=O)NC(=S)N(Cc2ccccc2)Cc2ccccc2)cc1	RORgamma inh 0.282µM, VP16 counter 0.794µM, DT40 TDP1 no CPT inconclusive, TDP1 cell CPT 20.6µM
Cc1cccc(C)c1NC(=O)C1CCCN(S(=O)(=O)c2c(C)noc2/C=C/N(C)C)C1 (stereo not drawn)	DT40 TDP1 no CPT inconclusive, TDP1 cell CPT 16.4µM (no result: RORgamma inh, VP16 counter, IL-1B inflam inh)
CCCCCCSc1ccc(-c2nc3ccc(Cl)cn3c2NC2CCCCC2)cc1	DT40 TDP1 no CPT inconclusive, TDP1 cell CPT 25.9µM (no result: RORgamma inh, VP16 counter)
Cc1ccc(NC(=O)/C(C#N)=C/c2ccccc2Cl)cc1C	DT40 TDP1 no CPT 26µM, TDP1 cell CPT 26µM (no result: RORgamma inh, VP16 counter, IL-1B inflam inh)
CNC(=O)CN1CCN(c2nc(-c3ccccc3)c3ccccc3n2)CC1	none (no result: RORgamma inh, VP16 counter, DT40 TDP1 no CPT, TDP1 cell CPT, IL-1B inflam inh)
Cc1cc(NC(=O)CSCC(=O)NCc2cccc(C(F)(F)F)c2)no1	none (no result: RORgamma inh, VP16 counter)
COc1ccc(C(C)=O)cc1CS(=O)(=O)Cc1cccc(F)c1	none (no result: RORgamma inh, VP16 counter, DT40 TDP1 no CPT, TDP1 cell CPT, IL-1B inflam inh)
Cc1oc2ccc(O)c(CN(C)Cc3ccccc3)c2c1C(=O)Nc1cccc(C(F)(F)F)c1	DT40 TDP1 no CPT 5.17µM, TDP1 cell CPT 5.8µM (no result: RORgamma inh, VP16 counter, IL-1B inflam inh)
S=C(Nc1cc(Cl)ccc1Oc1ccccc1)N1CCN(c2ccccn2)CC1	RORgamma inh 11µM, VP16 counter inconclusive, DT40 TDP1 no CPT inconclusive, TDP1 cell CPT inconclusive, IL-1B inflam inh -79
